Data published in PubChem BioAssay AID1159580 (chemical genetic matrix, 2015).
The campaign covered roughly 5,500 compounds. About 2,000 (36%) were called active. Another 18% or so got no clear call; they are omitted. No stated cut-off is given here; in the data, active means normalized growth mostly below about 0.91 (no sharp cut-off); inconclusive means no clear call, values can overlap the other calls; inactive means mostly above about 0.92. The list shows a part of the results.

Experiment: chemical genetic growth profiling, strain panel (AID 1159580);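 further: tested at 20 µM; growth read once vehicle control cultures reached saturation at 30 °C; 1 = growth at the plate median or of vehicle wells; lower values mean less growth of the strain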
Settings: growth OD

Measured: normalized growth

COc1ccc2c(c1)[nH]c1c(C)nccc12
inactive: S. cerevisiae deletion strains, locus YJR075W, strain HOC1, hits give low values 1.02 | S. cerevisiae deletion strains, locus YKL009W, strain mrt4, hits give low values 0.954 | S. cerevisiae deletion strains, locus YKL068W, hits give low values 0.978 | S. cerevisiae deletion strains, locus YKL085W, strain MDH1 (second series), hits give low values 0.979 | S. cerevisiae deletion strains, locus YKL085W, strain MDH1, hits give low values 0.979 | S. cerevisiae deletion strains, locus YKL160W, strain elf1, hits give low values 0.996 | S. cerevisiae deletion strains, locus YKL190W, strain CNB1, hits give low values 1.01 | S. cerevisiae deletion strains, locus YKR001C, strain vps1, hits give low values 0.962 | S. cerevisiae deletion strains, locus YKR026C, strain gcn3, hits give low values 0.978 | S. cerevisiae deletion strains, locus YKR091W, strain srl3, hits give low values 0.996 | S. cerevisiae deletion strains, locus YLL001W, strain dnm1, hits give low values 0.987 | S. cerevisiae deletion strains, locus YLL026W, hits give low values 0.993 | S. cerevisiae deletion strains, locus YLL041C, strain sdh2, hits give low values 0.993 | S. cerevisiae deletion strains, locus YLR027C, strain aat2, hits give low values 0.992 | S. cerevisiae deletion strains, locus YLR039C, strain RIC1, hits give low values 1.22 | S. cerevisiae deletion strains, locus YLR058C, strain SHM2, hits give low values 1.01 | S. cerevisiae deletion strains, locus YLR102C, strain apc9, hits give low values 0.981 | S. cerevisiae deletion strains, locus YLR113W, strain HOG1, hits give low values 1 | S. cerevisiae deletion strains, locus YLR221C, strain rsa3, hits give low values 0.995 | S. cerevisiae deletion strains, locus YLR258W, strain gsy2, hits give low values 0.995 | S. cerevisiae deletion strains, locus YLR262C, strain YPT6 (second series), hits give low values 1.03 | S. cerevisiae deletion strains, locus YLR262C, strain YPT6, hits give low values 1.21 | S. cerevisiae deletion strains, locus YLR268W, strain sec22, hits give low values 1 | S. cerevisiae deletion strains, locus YLR320W, strain mms22, hits give low values 1 | S. cerevisiae deletion strains, locus YLR330W, strain CHS5, hits give low values 0.997 | S. cerevisiae deletion strains, locus YLR342W, strain FKS1 (second series), hits give low values 1.02 | S. cerevisiae deletion strains, locus YLR342W, strain FKS1, hits give low values 1 | S. cerevisiae deletion strains, locus YLR357W, strain rsc2, hits give low values 0.978 | S. cerevisiae deletion strains, locus YLR370C, strain arc18, hits give low values 1 | S. cerevisiae deletion strains, locus YLR371W, strain rom2, hits give low values 0.979 | S. cerevisiae deletion strains, locus YLR384C, strain iki3, hits give low values 0.999 | S. cerevisiae deletion strains, locus YLR418C, strain cdc73, hits give low values 1.03 | S. cerevisiae deletion strains, locus YML016C, strain PPZ1, hits give low values 1.01 | S. cerevisiae deletion strains, locus YML032C, strain rad52, hits give low values 0.926 | S. cerevisiae deletion strains, locus YML120C, strain ndi1, hits give low values 1 | S. cerevisiae deletion strains, locus YML124C, strain tub3, hits give low values 0.982 | S. cerevisiae deletion strains, locus YMR058W, strain fet3, hits give low values 0.983 | S. cerevisiae deletion strains, locus YMR078C, strain ctf18, hits give low values 0.976 | S. cerevisiae deletion strains, locus YMR125W, strain sto1, hits give low values 0.975 | S. cerevisiae deletion strains, locus YMR129W, hits give low values 0.988 | S. cerevisiae deletion strains, locus YMR205C, strain PFK2, hits give low values 0.999 | S. cerevisiae deletion strains, locus YMR223W, strain ubp8, hits give low values 0.962 | S. cerevisiae deletion strains, locus YMR231W, strain pep5, hits give low values 1.01 | S. cerevisiae deletion strains, locus YMR263W, strain SAP30, hits give low values 1.01 | S. cerevisiae deletion strains, locus YMR307W, strain GAS1, hits give low values 1.12 | S. cerevisiae deletion strains, locus YNL067W, strain RPL9B, hits give low values 0.971 | S. cerevisiae deletion strains, locus YNL071W, strain lat1, hits give low values 0.991 | S. cerevisiae deletion strains, locus YNL128W, strain TEP1, hits give low values 1.03 | S. cerevisiae deletion strains, locus YNL153C, strain GIM3, hits give low values 1.02 | S. cerevisiae deletion strains, locus YNL183C, strain NPR1, hits give low values 0.982 | S. cerevisiae deletion strains, locus YNL209W, strain ssb2, hits give low values 0.996 | S. cerevisiae deletion strains, locus YNL233W, strain BNI4, hits give low values 1.01 | S. cerevisiae deletion strains, locus YNL248C, strain rpa49, hits give low values 0.966 | S. cerevisiae deletion strains, locus YNL250W, strain rad50, hits give low values 0.986 | S. cerevisiae deletion strains, locus YNL271C, strain bni1, hits give low values 0.991 | S. cerevisiae deletion strains, locus YNL298W, strain CLA4, hits give low values 0.968 | S. cerevisiae deletion strains, locus YNL307C, strain MCK1, hits give low values 0.967 | S. cerevisiae deletion strains, locus YNL322C, strain KRE1 (second series), hits give low values 1 | S. cerevisiae deletion strains, locus YNL322C, strain KRE1, hits give low values 1.01 | S. cerevisiae deletion strains, locus YNR049C, strain mso1, hits give low values 0.997 | S. cerevisiae deletion strains, locus YNR052C, strain pop2, hits give low values 0.961 | S. cerevisiae deletion strains, locus YOL006C, strain TOP1, hits give low values 0.963 | S. cerevisiae deletion strains, locus YOL012C, strain htz1 1.03 | S. cerevisiae deletion strains, locus YOL147C, strain pex11, hits give low values 0.984 | S. cerevisiae deletion strains, locus YOR001W, strain rrp6, hits give low values 1.02 | S. cerevisiae deletion strains, locus YOR061W, strain CKA2, hits give low values 1.04 | S. cerevisiae deletion strains, locus YOR069W, strain VPS5, hits give low values 1 | S. cerevisiae deletion strains, locus YOR070C, strain gyp1, hits give low values 0.995 | S. cerevisiae deletion strains, locus YOR080W, strain dia2, hits give low values 1.01 | S. cerevisiae deletion strains, locus YOR083W, strain WHI5, hits give low values 0.996 | S. cerevisiae deletion strains, locus YOR106W, strain vam3, hits give low values 0.983 | S. cerevisiae deletion strains, locus YOR136W, strain idh2, hits give low values 0.971 | S. cerevisiae deletion strains, locus YOR144C, strain elg1, hits give low values 0.988 | S. cerevisiae deletion strains, locus YOR184W, strain ser1, hits give low values 0.953 | S. cerevisiae deletion strains, locus YOR231W, strain MKK1, hits give low values 1 | S. cerevisiae deletion strains, locus YOR265W, strain rbl2, hits give low values 0.996 | S. cerevisiae deletion strains, locus YOR270C, strain vph1, hits give low values 0.974 | S. cerevisiae deletion strains, locus YOR290C, strain snf2, hits give low values 0.99 | S. cerevisiae deletion strains, locus YOR316C, strain cot1, hits give low values 0.985 | S. cerevisiae deletion strains, locus YPL051W, strain arl3, hits give low values 0.986 | S. cerevisiae deletion strains, locus YPL055C, strain LGE1, hits give low values 1.02 | S. cerevisiae deletion strains, locus YPL078C, strain atp4, hits give low values 0.995 | S. cerevisiae deletion strains, locus YPL106C, strain sse1, hits give low values 0.972 | S. cerevisiae deletion strains, locus YPL240C, strain hsp82, hits give low values 0.981 | S. cerevisiae deletion strains, locus YPL241C, strain CIN2, hits give low values 1.01 | S. cerevisiae deletion strains, locus YPL256C, strain CLN2, hits give low values 1.01 | S. cerevisiae deletion strains, locus YPR119W, strain clb2, hits give low values 0.988 | S. cerevisiae deletion strains, locus YPR141C, strain kar3, hits give low values 0.979 | S. cerevisiae deletion strains, locus YPR163C, strain tif3, hits give low values 0.975 | S. cerevisiae deletion strains, locus YPR167C, strain met16, hits give low values 1 | S. cerevisiae deletion strains, strain wtn01, hits give low values 0.998 | S. cerevisiae strains, strain wild type, hits give low values 0.998
